Reference: PubChem BioAssay (EPA / NIEHS)
Inconclusive results are not listed. Activity calls are given as the source filed them. Rule for the calls: active = hit-call score of the fitted dose curve at least 0.9, where 1 is the maximum; inconclusive = response in the unintended direction; inactive = score below 0.9.

Each compound was assayed on Cytochrome P450 2C19 (Homo sapiens) (UniProt P33261) (assay: CLD_CYP2C19_24hr: CellzDirect (CLD) Gene Expression Assay for xenobiotic metabolism (CYP2C19) at 24 hours (AID 2283687);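 note: activity means mRNA induction above DMSO vehicle baseline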).
Cytochrome P450 2C19 (Homo sapiens), sequence (P33261 whole entry, looked up): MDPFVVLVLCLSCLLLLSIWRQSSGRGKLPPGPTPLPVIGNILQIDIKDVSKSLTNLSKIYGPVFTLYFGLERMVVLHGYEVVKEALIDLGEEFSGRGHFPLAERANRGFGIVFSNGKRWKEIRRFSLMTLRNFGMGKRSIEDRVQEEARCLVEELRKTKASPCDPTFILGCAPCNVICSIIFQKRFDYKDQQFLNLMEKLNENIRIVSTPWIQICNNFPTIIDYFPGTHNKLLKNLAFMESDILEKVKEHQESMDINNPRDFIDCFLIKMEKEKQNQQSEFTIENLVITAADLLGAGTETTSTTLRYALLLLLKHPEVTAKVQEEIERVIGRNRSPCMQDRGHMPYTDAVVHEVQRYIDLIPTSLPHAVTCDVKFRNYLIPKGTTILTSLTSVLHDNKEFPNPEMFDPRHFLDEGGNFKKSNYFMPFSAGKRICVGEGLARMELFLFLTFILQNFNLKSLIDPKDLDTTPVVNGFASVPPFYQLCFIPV
Description: CLD_24hr is a cell-based, multiplexed-readout assay that uses hepatocyte, a human liver primary cell, with measurements taken at 24 hours after chemical dosing in a 96-well plate.CLD_CYP2C19_24hr is one of 16 assay component(s) measured or calculated from the CLD_24hr assay. It is designed to make measurements of mRNA induction, a form of inducible reporter, as detected with chemiluminescence signals by Quantitative Nuclease Protection Assay (qNPA) technology.Data from the assay component CLD_CYP2C19_24hr was analyzed at the endpoint, CLD_CYP2C19_24hr, in the positive analysis fitting direction relative to DMSO as the negative control and baseline of activity. Using a type of inducible reporter, gain-of-signal activity can be used to understand changes in the reporter gene as they relate to the gene CYP2C19. Furthermore, this assay endpoint can be referred to as a primary readout. To generalize the intended target to other relatable targets, this assay endpoint is annotated to the cyp intended target family, where subfamily is xenobiotic metabolism.
Human hepatocyte cultures were treated daily for two consecutive days with fresh dosing solutions containing appropriate concentrations of the 320 ToxCast chemicals (chemical identities were blinded to CellzDirect and other ToxCast collaborators), vehicle control (0.2% DMSO), and positive control inducers as summarized in Table 1. Due to the large number of treatment groups and chemicals examined, the ToxCast chemicals were divided into two groups (spanning two independent cultures of hepatocytes from separate donor preparations (Hu778: ToxCast plates 1 and 2; Hu776: ToxCast plates 3 and 4). Each preparation of human hepatocyte cultures was treated with respective vehicle control, medium only control, set of six positive controls/reference chemicals for the five hepatic receptor pathways, and a subset of eight of the ToxCast chemicals (indoxacarb, pyrithiobac-sodium, norflurazon, cyhalofop-butyl, methomyl, thiram, acetochlor, and propiconazole). These replicate data, coupled with internal replicates designed within the blinded ToxCast chemical library, provided additional data to evaluate interindividual differences between hepatocyte preparations and their potential impact on chemical profiles.Cell morphology and integrity were evaluated using phase-contrast microscopy as an indicator of hepatocyte cell health (Tyson & Green, 1987). Cultures for each treatment group (i.e., media, vehicle [0.2% DMSO], positive control inducers [multiple concentrations], and the ToxCast chemicals [multiple concentrations]) were observed and cell morphology was assessed relative to vehicle control cultures at each harvest time point (0, 6, 24, or 48 h). […] Images were evaluated at the conclusion of the study to assess changes in cell integrity and account for the effects of chemical exposure on uncharacteristic changes in concentration-dependent gene expression profiles. The results from these determinations of apparent cytotoxicity were annotated (yes/no) alongside the corresponding qNPA data for reference.At the conclusion of each treatment period, hepatocyte cultures (96-well) were washed with 1 volume of HBSS, lysed by addition of 25 ul ArrayPlate lysis buffer (HTG, Tucson, AZ), and 70 ul/well of Denaturation Oil, denatured by incubation at 95C for 10 min, and frozen at approximately -70C until analysis by nuclease protection assay (qNPA) (Roberts et al., 2007). For qNPA analysis, cell lysates were thawed at 50C for approximately 30 min, qNPA probes were added, and samples were incubated at 95C for 10 min to begin the detection process by denaturing the target RNA, dissociating the duplexes and secondary structure hybridization. At the conclusion of the hybridization period, S1 nuclease reagent was added to each sample to digest all nonprotected nucleotides at 50C for 60-90 min. […]
For `CCC(C)(NC(=O)c1cc(Cl)c(C)c(Cl)c1)C(=O)CCl` (centres undefined), the outcome was “inactive”. `O=C(O)COc1ccc(Cl)cc1Cl` was tested, and the outcome was “inactive”. In the case of `ClC1C(Cl)C(Cl)C(Cl)C(Cl)C1Cl` (centres undefined), the outcome is reported as “inactive”. With `COP(=O)(OC)OC=C(Cl)Cl` the outcome was “inactive”. With `CC1(C)C(C=C(Cl)Cl)C1C(=O)OC(C#N)c1ccc(F)c(Oc2ccccc2)c1` (centres undefined) the outcome was “inactive”. For `CNC(=O)CSP(=S)(OC)OC`, the outcome was “inactive”. `N#CN` was tested, and the outcome was “inactive”. `COC(=O)c1ccccc1CS(=O)(=O)NC(=O)Nc1nc(OC)cc(OC)n1` was tested, and the outcome was “inactive”. `O=C(O)CCCOc1ccc(Cl)cc1Cl` was tested, and the outcome was “inactive”. In the case of `CC(C)OC(=O)Nc1cccc(Cl)c1`, the outcome is reported as “inactive”. In the case of `COC(=O)c1ccccc1S(=O)(=O)NC(=O)N(C)c1nc(C)nc(OC)n1`, the outcome is reported as “inactive”. With `CCS(=O)(=O)c1cccnc1S(=O)(=O)NC(=O)Nc1nc(OC)cc(OC)n1` the outcome was “inactive”. For `CC(C)(C)C(O)C(Oc1ccc(Cl)cc1)n1cncn1` (centres undefined), the outcome was “inactive”. In the case of `O=S(=O)(O)C(F)(F)C(F)(F)C(F)(F)C(F)(F)C(F)(F)C(F)(F)C(F)(F)C(F)(F)F`, the outcome is reported as “inactive”. In the case of `Clc1ccccc1-c1nnc(-c2ccccc2Cl)nn1`, the outcome is reported as “inactive”. In the case of `Cc1cc(C)nc(NC(=O)NS(=O)(=O)c2ccccc2C(=O)OC2COC2)n1`, the outcome is reported as “inactive”. `[2H]C1([2H])[n+]2ccccc2-c2cccc[n+]2C1([2H])[2H]` was tested, and the outcome was “inactive”. `O=S1OCC2C(CO1)C1(Cl)C(Cl)=C(Cl)C2(Cl)C1(Cl)Cl` (centres undefined) was tested, and the outcome was “inactive”. With `CCc1ccc(C(=O)NN(C(=O)c2cc(C)cc(C)c2)C(C)(C)C)cc1` the outcome was “inactive”. With `CNC(=O)Oc1cccc(N=CN(C)C)c1` the outcome was “inactive”. With `Oc1ccc(Cl)cc1Cc1ccccc1` the outcome was “inactive”. `COC(=O)c1ccccc1S(=O)(=O)NC(=O)Nc1nc(C)nc(OC)n1` was tested, and the outcome was “inactive”. `COc1cc(OC)nc(NC(=O)NS(=O)(=O)c2cc(NC=O)ccc2C(=O)N(C)C)n1` was tested, and the outcome was “inactive”. `CC[C@H](C)[C@H]1O[C@]2(C=C[C@@H]1C)C[C@@H]1C[C@@H](C/C=C(\C)[C@@H](O[C@H]3C[C@H](OC)[C@@H](O[C@H]4C[C@H](OC)[C@@H](O)[C@H](C)O4)[C@H](C)O3)[C@@H](C)/C=C/C=C3\CO[C@@H]4[C@H](O)C(C)=C[C@@H](C(=O)O1)[C@]34O)O2` (tested in a mixture with another compound) was tested, and the outcome was “inactive”. With `O=[N+]([O-])/N=C1\NCCN1Cc1ccc(Cl)nc1` the outcome was “inactive”. For `Cc1[nH]c(=O)n(C(C)(C)C)c(=O)c1Cl`, the outcome was “inactive”. For `OCCOc1ccccc1`, the outcome was “inactive”. For `CCN(CC)C(=O)SCc1ccc(Cl)cc1`, the outcome was “inactive”. For `CCOc1nc(NC)nc(NC(=O)NS(=O)(=O)c2ccccc2C(=O)OC)n1`, the outcome was “inactive”.
